The experiment has as its target T1, ETS1 (UniProt P14921).
T1 sequence: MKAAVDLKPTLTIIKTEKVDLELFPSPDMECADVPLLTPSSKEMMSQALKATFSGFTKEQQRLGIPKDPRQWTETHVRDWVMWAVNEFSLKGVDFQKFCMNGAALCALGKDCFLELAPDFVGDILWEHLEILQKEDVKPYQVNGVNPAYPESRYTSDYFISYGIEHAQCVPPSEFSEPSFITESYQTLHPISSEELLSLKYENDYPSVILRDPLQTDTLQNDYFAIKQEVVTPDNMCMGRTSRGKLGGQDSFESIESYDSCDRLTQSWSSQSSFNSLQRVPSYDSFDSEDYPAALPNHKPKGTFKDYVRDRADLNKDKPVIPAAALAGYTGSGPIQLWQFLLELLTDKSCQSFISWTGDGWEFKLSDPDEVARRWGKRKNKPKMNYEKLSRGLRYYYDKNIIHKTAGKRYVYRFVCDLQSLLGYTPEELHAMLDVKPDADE
Description: ETS1 binding intensity (PBM fluorescence), ETS1 alone (arbitrary fluorescence units); higher = stronger binding. The settings on record: ETS1 concentration 1 nM; RUNX1 concentration 0 nM.
Sequence TGCCCCCTCCCCCTTCCGCTGTGGCCACCGGCTTTG yielded an ETS1 binding intensity of 764.

For CGAAGGAGGAAGCTGCACAGGGTGTCTGTGGCTGGC, the ETS1 binding intensity turned out to be 443.

Regarding ATGACTTAGCAACATCCTGACAACCACTACATTGTC, the ETS1 binding intensity was 476.

For GCACCGTCCCAGCATCCGGACACCACAGCGGCCCTT, the ETS1 binding intensity turned out to be 602.

For the sequence ACGCTGGAATCGCGGAAACCGCCGGTGCACGTTGGA, the ETS1 binding intensity was found to be 531.

In turn, CACTTGTCCTTCCTGGCCTGCGGCCGCCACCACTTC came in with an ETS1 binding intensity of 443.

For GTATTTATTTCCTCTTCGAAGAAATGCGGGGGTGCC, the ETS1 binding intensity worked out at 473.

Turning to GCAGGAAACGCTTTCTTAACACTATGTGGGTGAGGT, the ETS1 binding intensity came out at 763.

As for CCTCCAGGAAGCGATAAGTGACTGTGGTGGAGAGAG, the ETS1 binding intensity is 663.

In turn, CCAGGCGTTTCCGGGTTCCCGCGGTCCCGTCCCCCA showed an ETS1 binding intensity of 1340.

Consider GCATGTTCAAAAGGATGTGGGTGCTTACCTAGTGCC, for which the ETS1 binding intensity turned out to be 956.

GGAACGGAGGCGGAAGGGGCCCTGCGGCGACGACGT: the ETS1 binding intensity amounted to 679.

In the case of TGCTGTTTCCTCTGCTGCCGAAGCGGTTTCTTCCAC, the ETS1 binding intensity amounted to 443.

Sequence ACCTCTTCCGAGACCCAAAATGCGCGGTCTGGAGAG came in with an ETS1 binding intensity of 448.

In the case of AATGGCGGGAAGTAAGAGGAATGTGGGCCTGACTGC, the ETS1 binding intensity is 499.

Sequence CAGTCTCCTTCCGCGTCACCTCTGTGACCGCTGTGC had an ETS1 binding intensity of 414.

Regarding AGGCGAAGGATGACTTCCTGCGGCACTACACAGTGT, the ETS1 binding intensity was found to be 610.

AACAGCTTTTGTCCAGGATGTGGCTTCATAGCCTTG gave an ETS1 binding intensity of 1650.

CTCGGAGCGGAACTACTAGGGTGGTTTCTCCTGAGG returned an ETS1 binding intensity of 464.

CCACTCCCAGCTCCATCCTGTGGGTAGAACTCAGTG: the ETS1 binding intensity came to 477.

In turn, GCTTACGTCACGTCCGGCGCCTGCGGCCCACCCCTC gave an ETS1 binding intensity of 592.

Sequence CTCCGGGAACAGCGGAAAAGGGACCGCATGAACCTC yielded an ETS1 binding intensity of 900.

Take GTGACCCAATACTTCCTGCCACAATACTGAGAACTC: the ETS1 binding intensity came to 841.

As to AATAAACAGGAAGGTCTCTTGGAGCTGTGGTCTTGG, the ETS1 binding intensity was determined as 677.

GTAGCCGGGTGTTCCGGAGCGCTGCGGGCAAAGCAG showed an ETS1 binding intensity of 387.

Consider TGGCTTGAGCTCAGGAAGTTGTGGCTGCAGTAAGCT, for which the ETS1 binding intensity stood at 1470.

Take GCAGCCAGGGTAGGAAGTGGTAAGACCTCCCTGTGA: the ETS1 binding intensity was found to be 893.

Sequence CCTCATTTCCGGGCTGTTTGCGCGCAAGCCCACATC gave an ETS1 binding intensity of 1090.

For GTGCAGGCAATGAGGATGTTGTGGGGGAGACAGGGA, the ETS1 binding intensity is 746.

GTCGTGTTTGGCTTCCTGTGGGCACGCCTGCGTAGC had an ETS1 binding intensity of 589.

With AACAGATCCTTCCTGGCCCCCACTAGCCACAGGTTT, the ETS1 binding intensity is 490.

CTCTTCTTCAGGGTTTCCTGTGGGTACACTGAGAAC returned an ETS1 binding intensity of 604.

As to GGCGCCTCTTTCCGCCCCCGCCCACAATCGAGCGCA, the ETS1 binding intensity came out at 535.

GCGCCATTTCCGCTGCGCAAGGCACCACAGGCCCTG returned an ETS1 binding intensity of 1140.

The sequence TCTCTTCTCCCCATCCGCCCGAGACCACAGCCACTC showed an ETS1 binding intensity of 509.

The sequence CTGCTTCGGCCCGGCTTCCGCCCACAGTCAACTGCC showed an ETS1 binding intensity of 825.

For GTCGTCAGCGTCTTCCTGTCAGCGGTCGGCAGAGCC, the ETS1 binding intensity worked out at 706.

The sequence CAGCCCTAGCGAGTTTCCTGCGGGGAAGGGCATTCC had an ETS1 binding intensity of 537.

For GGCCGGGGACGGAAGGCGGGCCCGCAGCAGATCCTG, the ETS1 binding intensity was 475.

In turn, AGCCAGGAAATCCGCACCTACACAGCCCAACCACAG showed an ETS1 binding intensity of 582.
